HTT ATP protect – qHTS Multiplex Assay to Identify Dual Action Probes in a Cell Model of Huntington: Cytoprotection (ATP); Potency, µM (series often up to 56.4 µM), inactives show cytoprotection (ATP increase), usual class: activators; AID 1471, 2008; actives 0.14% (n = 230,000); PC12 HTT-Q103 induced, cytoprotection, ATP luminescence, 40 h; further: potency means the concentration at half of the fitted maximal effect; % of control where 0% means no effect; nearly all actives have a fitted effect of over 45% in size
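Stable PC12 Q103-GFP cells in serum-supplemented, phenol red-free DMEM; induction by tebufenozide at 100 nM final; compound dose series; cell viability quantified luminescently from ATP.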
HPGD block – qHTS Assay for Inhibitors of HPGD (15-Hydroxyprostaglandin Dehydrogenase); actives 4.3% (n = 150,000); Potency, µM, without a hit: at the top dose activity change, negative = inhibition, actives largely listed as inhibitors; purified HPGD, NADH fluorescence kinetic, PGE2 substrate; 15-hydroxyprostaglandin dehydrogenase [NAD(+)] (Homo sapiens), P15428; active means well fitted inhibition curve with a large enough effect, not every such curve was filed as active; inconclusive means small, poorly fitted or top-dose-only effect, or another doubt; inactive means no such curve, though single readings can be large or run the other way; further: potency means the concentration at half of the fitted maximal effect; on the % scale 0 is the no-effect control and ±100 the full control effect
Target sequence (P15428 whole entry, looked up): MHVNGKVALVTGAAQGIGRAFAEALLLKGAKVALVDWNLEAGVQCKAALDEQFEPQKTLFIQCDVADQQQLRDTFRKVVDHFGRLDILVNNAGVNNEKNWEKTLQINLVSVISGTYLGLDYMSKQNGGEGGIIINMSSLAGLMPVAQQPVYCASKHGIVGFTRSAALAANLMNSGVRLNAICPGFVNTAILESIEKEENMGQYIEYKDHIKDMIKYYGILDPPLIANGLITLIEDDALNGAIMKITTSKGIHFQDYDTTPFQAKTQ
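NADH formation kinetics: reaction with 30 uM PGE2 and 1 mM NAD+ (final), 20 nM enzyme, Tris-HCl pH 8 with Tween 20, after 15 min compound preincubation at room temperature. Fluorescence change, last versus first of five reads.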
JMJD2E inh – qHTS Assay for Inhibitors of Human Jumonji Domain Containing 2E (JMJD2E) | JMJD2E catalytic domain, FDH-coupled NADH fluorescence (FDH is formaldehyde dehydrogenase) | Potency, µM (series often up to 57.1 µM), for the others: at the highest dose activity change, negative = inhibition, most hits filed as inhibitors | actives 1.6% (n = 230,000) | AID 2147, 2009; active means well fitted inhibition curve with a large enough effect, not every such curve was filed as active; inconclusive means small, poorly fitted or top-dose-only effect, or another doubt; inactive means no such curve, though single readings can be large or run the other way;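 further: potency means the concentration at half of the fitted maximal effect; 0% = wells with enzyme and -100% = buffer wells without enzyme; nearly all actives have a fitted effect of over 50% in size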
ALDH1A1 block – qHTS Assay for Inhibitors of Aldehyde Dehydrogenase 1 (ALDH1A1); actives 7.3% (n = 220,000); Potency, µM (top dose mostly 75.3 µM), without a hit: at the highest dose activity, negative = inhibition, actives largely listed as inhibitors; Aldehyde dehydrogenase 1A1 (Homo sapiens), P00352; Purified ALDH1A1, NADH fluorescence, propionaldehyde substrate; active means well fitted inhibition curve with a large enough effect, not every such curve was filed as active; inconclusive means small, poorly fitted or top-dose-only effect, or another doubt; inactive means no such curve, though single readings can be large or run the other way;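 further: potency means the concentration at half of the fitted maximal effect; plate controls were no enzyme wells and a reference inhibitor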
Target sequence (P00352 whole entry, looked up): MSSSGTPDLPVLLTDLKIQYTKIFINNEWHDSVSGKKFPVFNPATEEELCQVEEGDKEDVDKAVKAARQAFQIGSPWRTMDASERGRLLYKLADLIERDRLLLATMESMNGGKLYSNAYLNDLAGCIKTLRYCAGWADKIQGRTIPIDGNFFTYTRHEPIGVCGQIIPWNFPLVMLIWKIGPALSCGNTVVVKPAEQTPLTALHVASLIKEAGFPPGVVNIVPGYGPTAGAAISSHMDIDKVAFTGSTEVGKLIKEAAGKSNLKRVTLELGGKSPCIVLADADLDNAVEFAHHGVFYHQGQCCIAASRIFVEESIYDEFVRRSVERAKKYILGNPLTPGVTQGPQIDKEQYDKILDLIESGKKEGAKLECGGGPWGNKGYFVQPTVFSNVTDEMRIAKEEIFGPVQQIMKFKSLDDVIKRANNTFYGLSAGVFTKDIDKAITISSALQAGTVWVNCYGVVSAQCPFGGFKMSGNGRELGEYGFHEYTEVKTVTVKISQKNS
CBFb-RUNX1 inh – qHTS Assay for Compounds Blocking the Interaction Between CBF-beta and RUNX1 for the Treatment of Acute Myeloid Leukemia; AlphaScreen CBFb-His/RUNX1-biotin binding, biochemical; Potency, µM (series often up to 59.8 µM), without a hit: top-dose activity, negative = inhibition, actives largely listed as inhibitors; 230,000 tested, under 10 active; AID 1477, 2009; further: % of control where 0% means no effect
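His-tagged CBF-beta and biotinylated RUNX1 (30 nM each) were premixed 20 min at room temperature, exposed to compound for 15 min, then given nickel-chelate and streptavidin AlphaScreen beads (50 ng each). After 90 min, AlphaScreen signal was read.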
HTT aggregate – qHTS Multiplex Assay to Identify Dual Action Probes in a Cell Model of Huntington: Aggregate Formation (GFP); PC12 HttQ103-GFP aggregates, Acumen cytometry, 40 h; actives 1.1% (n = 220,000); Potency, µM (doses to about 46.1 µM), inactives show at the top dose activity change, negative = inhibition, hits mostly inhibitors; further: potency means the concentration at half of the fitted maximal effect; on the % scale 0 is the no-effect control and ±100 the full control effect; nearly all actives have a fitted effect of over 60% in size
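Ecdysone-promoter PC12 model expressing HTT exon 1 Q103 fused to GFP, induced by tebufenozide at 100 nM final. Compounds titrated; aggregates sized 1–25 µm scored on a 488 nm laser cytometer.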
Numbers without * were called inactive; u = inconclusive; x = no result shown; [ ] = another dose, or the depositor's remark. A selection: hits, their analogues and other compounds. The true share with any hit is near 9.8%. Unless noted, the call rests on the fitted dose curve; in most records, active means well fitted curve in the direction sought with a large enough effect; inconclusive means small, poorly fitted or top-dose-only effect, or another doubt; inactive means no such curve, though single readings can be large; an effect the other way counts as inactive or inconclusive.

SMILES | HTT ATP protect | HPGD block | JMJD2E inh | ALDH1A1 block | CBFb-RUNX1 inh | HTT aggregate
Cc1ccccc1OCCN1C(=O)c2ccccc2C1=O | 11.5% | 28.2µM* | 3.1% | 7.6% | 16.9% | 4.5%
Cc1[nH]n(-c2ccccc2)c(=O)c1C(c1cccc([N+](=O)[O-])c1)c1c(C)[nH]n(-c2ccccc2)c1=O | 7.2%[10 µM] | 31.6µM* | u | u | -0.5% | -5.5%
CN(C)c1ccc(C=C2C(=O)OC(C)(C)OC2=O)cc1 | -25.5% | x | -2.1% | 0.794µM* | -6.5% | 7.7%
COc1ccc(CCN2C(=NC(=O)CC(C)C)SC3CS(=O)(=O)CC32)cc1OC (stereo not drawn) | -3.8%[10 µM] | x | 17.5% | x | 29.7% | 21.4%[9.22 µM]
Cc1cccc(-c2nc(C#N)c(NCc3ccco3)o2)c1 | 17.3%[10 µM] | x | u | u | -15.5% | -6.0%[9.22 µM]
O=c1[nH]c(CN2CCCCC2)nc2ccccc12 | -17.4% | -7.8% | 6.3% | -3.6% | 1.2% | 6.3%
O=C(c1csc(Nc2cccc3ccccc23)n1)N1CCCC1 | 19.6%[10 µM] | x | u | x | -14.7% | -33.0%[9.22 µM]
C(=N\N(Cc1ccccc1)c1ccccc1)/c1ccco1 | -29.7% | x | -8.1% | 14.1µM* | -17.8% | 11.2%
COC(=O)c1c(NC(C)=O)sc(C)c1C | 0.5% | x | -5.0% | 8.9% | -8.3% | -16.3%
CC1(C)C(=O)C2(CCCCC2)C(=O)OC1c1ccc(O)cc1 (stereo not drawn) | -3.6% | -11.2% | 5.4% | 2.5% | 6.1% | -3.3%
CCCCN1C(=O)C(O)(CC(=O)c2ccco2)c2cc(Br)ccc21 (stereo not drawn) | 32.0%[10 µM] | 2.1% | 2.7% | 8.91µM* | 4.1% | 6.6%
COc1cccc(C(=O)O/N=C/c2ccc(Sc3ccc(C)cc3)nc2)c1 | 5.7% | u | -10.7% | u | -1.6% | -14.3%
Cc1cc(O)c(Oc2cc(C)cc(O)c2O)c(O)c1 | -17.7%[10 µM] | x | 12.6µM* | 8.91µM* | -7.2% | 0.6%[9.22 µM]
N[C@@H](Cc1ccccc1)c1nnc(SCc2ccccc2Cl)o1 | -2.4% | 28.2µM* | 8.8% | u | 14.6% | 11.9%
CC(C)(C)NC(=O)COC(=O)c1nsc(Cl)c1Cl | -4.6%[1.9 µM] | -7.0% | 0.4% | 13.5% | 9.3% | -13.1%
CCOC(=O)CSC1=C(C#N)C(c2ccccc2F)C(C(C)=O)=C(C)N1 (stereo not drawn) | 7.7% | -12.3% | -8.3% | u | 5.3% | 11.2%
COc1cc(/C=N/NC(=O)c2cccnc2)ccc1OS(=O)(=O)c1ccc(C)cc1 | 28.3%[10 µM] | -19.2% | -3.5% | 3.55µM* | 1.7% | 4.8%
O=C(CCN1C(=O)c2ccccc2C1=O)C1=NN[C@@H]2C(=O)N(c3ccc4c(c3)OCCO4)C(=O)[C@H]12 | 21.5%[10 µM] | x | -4.4% | x | 3.8% | 17.7%[9.22 µM]
NC1=NS(=O)(=O)NC1c1ccc(Br)cc1 (stereo not drawn) | -1.0%[10 µM] | x | -2.1% | 7.5% | 7.5% | 2.2%[9.22 µM]
COC(=O)C1=C(N)Oc2cc(C)n(C)c(=O)c2C1c1ccc(Cl)cc1 (stereo not drawn) | 23.0%[0.074 µM] | -2.9% | 3.3% | 11.6% | 3.2% | 11.2µM*
CN(C1CCCCC1)S(=O)(=O)c1ccc2c(c1)c(=O)c(C(=O)NCCCN1CCCC1)cn2C | -14.4% | -4.7% | 2.6% | 4.8% | -2.4% | 6.6%
COc1cccc(Nc2nc3ccccc3nc2NS(=O)(=O)c2cccs2)c1 | -76.6% | -28.7% | u | u | 1.4% | 14.1µM*
COc1ccccc1NC(=S)NNC(=O)c1nn(C)cc1Cl | -12.9% | -17.8% | 10µM* | u | -11.1% | 6.2%
Cc1nc(N)c(Cc2ccccc2F)c(N)n1 | -3.8%[10 µM] | x | -0.8% | 9.2% | -1.5% | 3.8%
COC(=O)[C@@H]1C[C@H]2CC[C@H](O)C[C@H]2N1Cc1ccc(N2CCOCC2)cc1 | -10.8% | -7.1% | -22.8% | -8.8% | 3.5% | x
SMILES | HTT ATP protect | HPGD block | JMJD2E inh | ALDH1A1 block | CBFb-RUNX1 inh | HTT aggregate
Cc1cccc(N(C(=O)c2nsc(Cl)c2Cl)C(C(=O)NC2CCCC2)c2ccc(O)cc2)c1 (stereo not drawn) | -0.5%[10 µM] | -3.7% | 10.1% | 5.4% | -3.5% | u
Cc1ccc(Cn2cnc3c(nnn3Cc3ccc(Cl)cc3)c2=O)cc1 | -16.9% | -6.0% | -1.8% | 10.0% | 1.3% | -19.2%
Cc1ccccc1N=C1SC(CC(=O)Nc2ccc3ccccc3c2)C(=O)N1Cc1ccccn1 (stereo not drawn) | -9.4%[10 µM] | -12.0% | -2.3% | 2.1% | -3.2% | -11.1%
Cc1ccc(-c2nc(CN3CCCCC3CCN3CCCC3=O)c(C)o2)o1 (stereo not drawn) | 3.98µM* | x | u | 1.9% | 2.7% | 23.7%[9.22 µM]
O=C1c2ccccc2C(=O)N1/N=C/c1ccc(O)c(O)c1O | -2.1%[10 µM] | x | 2.24µM* | x | x | -12.4%[9.22 µM]
N#Cc1c(SCC(N)=O)nc2c(c1-c1ccc(O)cc1)CCCC2 | -10.9% | -23.5% | 13.6% | 7.08µM* | 12.1% | -13.3%
C=CCn1c(SCC(=O)NC(=O)NC)nnc1C1CCCCC1 | -9.0% | x | 1.0% | 2.8% | 5.6% | 9.4%
O=C1NC2=C(C(=O)c3ccccc32)C(c2ccccc2)N1 (stereo not drawn) | -5.7% | -23.7% | -3.8% | 15.8µM* | 1.7% | -5.1%
Cc1cccc(-n2c(=O)c3c(n4cnnc24)-c2ccccc2CC32CCCCC2)c1 | -25.9% | -2.4% | -1.0% | 1.5% | -0.8% | 14.0%
COc1ccc(CNC(=O)C(c2cccs2)N(C(=O)c2csnn2)C2CC2)cc1 (stereo not drawn) | 25.1µM* | -7.9% | 6.6% | -8.2% | -7.8% | -10.8%
Cc1ccc2[nH]c(=O)c(CN(Cc3nnnn3C3CCCC3)C3CCCCC3)cc2c1 | -12.2%[10 µM] | -9.5% | u | 25.1µM* | 11.2% | -10.6%
CCCCCCCOC(=O)c1ccc(OC(=O)c2cccnc2)cc1 | 14.6% | 22.4µM* | 5.1% | u | -1.2% | -7.7%[1.84 µM]
O=C(Nc1ccc(Cc2ccncc2)cc1)c1ccc(S(=O)(=O)N2CCCC2)cc1 | x | x | -3.1% | 14.1µM* | 3.1% | 11.2µM*
COc1ccc(N2CCCC2=N)c(OC)c1 | 26.2%[10 µM] | x | u | x | 6.8% | 21.7%[9.22 µM]
Cc1cccc(NS(=O)(=O)c2cc(C(=O)O)ccc2Cl)c1 | x | -7.8% | x | -2.8% | x | x
COc1ccc(Nc2nc(-c3sc(N)nc3C)cs2)cc1 | 0.3%[10 µM] | -23.0% | 5.1% | 7.08µM* | u | 30.3%
CCC(=O)Nc1cccc(NC(=S)NC(=O)c2ccccc2)c1 | 14.3%[10 µM] | -6.7% | 2.6% | u | -6.3% | -5.3%
Cc1ccc2cccc(OC(=O)/C=C\c3ccccc3)c2n1 | 3.16µM* | x | 7.1% | -3.0% | 7.3% | 9.6%[9.22 µM]
O=C(N/N=C/c1ccc[nH]1)c1ccc(COc2cccc3cccnc23)cc1 | -32.3% | x | -11.3% | -15.5% | -2.9% | -1.6%

Compound activity (PubChem BioAssay)
